Assay outcomes as filed in PubChem.
Sampled rows, rich in hits. Any-hit rate of the full collection: about 9.9%.
IL1B secr inh = qHTS for Inhibitors of Inflammasome Signaling: IL-1-beta AlphaLISA Primary Screen. THP-1 LPS/ATP IL-1B secretion, AlphaLISA, 16 h; hits give low values. 360,000 compounds, 4.7% hits. AID 743279, 2014. activity change, % at 57.5 µM; in the data active = activity change below about -50%; inconclusive = mostly about -30% to -49%; note: % is set by controls: 0 for no effect and ±100 for the full control effect
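THP-1 cells pretreated 1 hr with compounds (up to 57.5 uM final), then stimulated with LPS (250 ng/mL final) plus ATP (1.25 mM final); secreted IL-1B measured by AlphaLISA after 16 hr, decreased signal indicating inhibition.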
KB-3-1 cytotox = qHTS assay for MDR1-selective chemotherapeutics: Primary screen using the parental adenocarcinoma cell KB-3-1; KB-3-1 viability, CellTiter-Glo ATP luminescence, 72 h; Potency, µM (titrated, usually from 46.1 µM), hits mostly cytotoxic; 400,000 compounds, 1.4% hits; note: potency is the fitted concentration of half-maximal effect; % is set by controls: 0 for no effect and ±100 for the full control effect; nearly all actives have a fitted effect of over 60% in size
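Cells are dispensed, compounds pinned in, plates held at 37 °C for 72 h, then CellTiter-Glo is added and luminescence read after 10 minutes. Cell line: parental KB-3-1 in phenol-red-free DMEM, 10% FBS.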
MCF10A rereplic = A quantitative high throughput screen for small molecules that induce DNA re-replication in MCF 10a normal breast cells. Potency, µM (top dose mostly 46.1 µM), without a hit: at the top dose activity, positive = re-replication, actives largely listed as activators. MCF 10A DNA re-replication, Hoechst nuclear intensity, 48 h. 350,000 compounds, 2.9% hits. AID 624296, 2012; note: potency is the fitted concentration of half-maximal effect; % of control where 0% means no effect; nearly all actives have a fitted effect of over 50% in size
SW480 rerep = A quantitative high throughput screen for small molecules that induce DNA re-replication in SW480 colon adenocarcinoma cells; SW480 DNA re-replication, Hoechst DNA content imaging, 48 h; Potency, µM (highest dose often 46.1 µM), inactives show at the highest dose re-replication activation, most hits filed as activators; 340,000 compounds, 1.8% hits; AID 624297, 2012; note: potency is the fitted concentration of half-maximal effect; % of control where 0% means no effect; nearly all actives have a fitted effect of over 55% in size
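Treated cells incubate 48 hr (37 C, 5% CO2), are stained 40 min with Hoechst, and nuclear fluorescence is enumerated; a rise in nuclei with high DNA signal marks re-replication.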
KB-V1 cytotox = qHTS assay for MDR1-selective chemotherapeutics: Primary screen using the drug-selected MDR subline cells KB-V1 | 400,000 compounds, 3.4% hits | KB-V1 MDR cells viability, CellTiter-Glo, 72 h | Potency, µM (doses to about 46.1 µM), usual class: cytotoxic | AID 1347076, 2019; note: potency is the fitted concentration of half-maximal effect; % is set by controls: 0 for no effect and ±100 for the full control effect; nearly all actives have a fitted effect of over 60% in size
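Drug-selected KB-V1 cells, grown in DMEM lacking phenol red with 10% FBS, receive compound titrations; after three days at 37 degrees C, surviving cell ATP is quantified by CellTiter-Glo luminescence and responses normalized and curve-fitted.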
An asterisk follows results filed as active; i = inactive; ? = inconclusive; . = no result given; ! = not confirmed by another sample. Unless noted, calls come from the whole dose curve; as a rule, active = well fitted curve in the direction sought with a large enough effect; inconclusive = small, poorly fitted or top-dose-only effect, or another doubt; inactive = no such curve, though single readings can be large; an effect the other way counts as inactive or inconclusive.

SMILES	IL1B secr inh	KB-3-1 cytotox	MCF10A rereplic	SW480 rerep	KB-V1 cytotox
COc1cccc(CNC(=O)c2ccc(N3CCOCC3)c([N+](=O)[O-])c2)c1	-12	i	5%	-5%	i
O=C(NCC(O)CN1CCOCC1)c1ccc([N+](=O)[O-])cc1 (centres undefined)	10	i	0%	-23%	i
CC(O)CNc1nc2c(c(=O)n(C)c(=O)n2C)n1Cc1cccc(Br)c1 (centres undefined)	-30	?	?	-1%	15µM*
COc1ccccc1-c1cc(C(F)(F)F)nc(S(C)(=O)=O)n1	-109*	?	4.1µM*	?	?
CCOc1cc(C(=S)N2CCOCC2)ccc1OS(=O)(=O)c1ccc(NC(C)=O)cc1	-53*	i	25%	?	?
COc1ccc(Br)cc1CN(C)CC(=O)Nc1cc(Cl)ccc1Cl	-19	i	?	4%	7.3µM*
CO[C@@H]1CN(C)C(=O)c2ccc(NS(=O)(=O)c3c(C)noc3C)cc2OC[C@@H](C)NC[C@@H]1C	44	i	.	.	i
COc1ccc(N2CCN(C3CCCN(S(=O)(=O)c4ccc(C)cc4C)C3)CC2)cc1 (centres undefined)	?	26µM*	?	?	i
C/C(=N\NC(=O)COc1ccccc1[N+](=O)[O-])c1cccc(NC(=O)c2ccncc2)c1	i	i	?	-2%	i
COc1ccc2c3c([nH]c2c1)[C@H]1C[C@H]2[C@H](C[C@@H](O)[C@H](OC)[C@H]2C(=O)O)CN1CC3	-82*	?	?	?	i
O=c1c2ccccc2nc(SCc2ccc([N+](=O)[O-])cc2)n1CCCO	-13	i	16%	10%	2.9µM*
COc1ccc(-c2cc(C)no2)cc1S(=O)(=O)Nc1ccccc1	-12	?	?	?	i
C=CC[n+]1c(-c2ccc(OC)cc2)csc1NNC(=O)Nc1ccccc1	-25	i	11%	3%	23µM*
COc1ccc(/C=C/C(=O)c2ccccc2O)cc1CN1CCOCC1	-6	?	?	?	i
CCC1(C)Cc2ccccc2-c2nc(NCCCO)n(-c3ccccc3)c(=O)c21 (centres undefined)	-6	?	?	-1%	?
O=c1oc2ccccc2c(NC(c2ccccc2)c2ccccc2)c1[N+](=O)[O-]	-5	i	?	3%	i
Cc1cccc(-c2nc3c4ccccc4n(CC(=O)Nc4cccc(F)c4)c(=O)n3n2)c1	.	i	.	.	?
CN(C)c1nc(N/N=C\c2ccc(Cl)c([N+](=O)[O-])c2)nc(Nc2ccc(F)cc2)n1	-90*	i	?	?	i
CCCCNc1ccc(C(F)(F)F)cc1S(=O)(=O)NCCc1ccc(F)cc1	-63*	i	?	9%	i
Clc1ccc(OCCOCCNCc2ccccc2)cc1Cl	-26	i	28%	-3%	i
CCN(CC)C(=O)c1cccc(-c2csc(C(O)c3ccc(OC)cc3)n2)c1 (centres undefined)	8	?	.	.	18µM*
CN(C)c1ccc(C=C2SC(=S)NC2=O)cc1	13	i	13%	0%	i
O=C(O)CSc1cccc2cccnc12	6	i	3%	?	i
Cc1ccc(-c2ccc(/C=C/C(=O)c3ccccc3)o2)cc1	-79*	i	?	3%	?
CCn1c(=O)c(=O)[nH]c2cc(C(=O)NC3CC3)ccc21	-7	i	-29%	-136%	i
SMILES	IL1B secr inh	KB-3-1 cytotox	MCF10A rereplic	SW480 rerep	KB-V1 cytotox
Cc1ccc(S(=O)(=O)CCC(=O)c2cccc([N+](=O)[O-])c2)cc1	-98*	i	3.7µM*	2%	i
CCCCNc1c(-c2ccc(SC3CCCCC3)cc2)nc2ccccn12	-73*!	?	?	0%	21µM*!
COc1ccc(C)cc1NC(=O)CNC(c1ccccc1)c1ccc(C)cc1 (centres undefined)	115	4.6µM*	?	2.6µM*	i
Cc1cc(-c2ccc(C(C)C)c(S(=O)(=O)N3CCC(C)CC3)c2)on1	13	21µM*	-3%	-1%	i
CCCN(CCC)CCCNC(=O)c1cc2c(=O)n(CC)c3ccccc3c2s1	-63*	23µM*	?	?	?
CC1(C(=O)NS(=O)(=O)Cc2ccccc2)CCN1C(=O)C1(c2ccc(Cl)cc2)CCC1 (centres undefined)	30	i	.	.	i
O=C(CCNc1cccc(F)c1)c1cccc([N+](=O)[O-])c1	-86*	i	?	-2%	i
CCN1C(=O)C(CC(=O)Nc2ccc(F)cc2)N(Cc2ccc3c(c2)OCO3)C1=S (centres undefined)	-60*	?	7%	1%	?
COC(=O)COc1cc(OCC(=O)OC)c2c(C)c(Cl)c(=O)oc2c1	-83*	i	1%	1%	i
O=C(Nc1ccc(Nc2ccccc2)cc1)c1ccc(F)cc1	-10	i	-1%	-3%	i
COC(=O)Cn1nc(-c2ccc(C)cc2)c2ccccc2c1=O	-2	i	6%	-5%	?
Cc1ccc(S(=O)(=O)c2ccc(Oc3cccc(C)c3)cc2)cc1	-26	i	-2%	-5%	i
N=c1c(C(=O)NCc2ccc(F)cc2)cc2c(=O)n3ccccc3nc2n1CC1CCCO1 (centres undefined)	22	i	?	2.9µM*	i
O=C(O)c1ccc(Nc2nc(-c3cc4ccccc4oc3=O)cs2)cc1O	0	i	13µM*	?	i
O=C(Cn1nc(-c2ccccc2)c2c(c1=O)CCCC2)Nc1ccc(F)c(Cl)c1	.	23µM*	.	.	?
COc1cc(-c2ccc3ncnc(NCC4CCCO4)c3c2)cc(OC)c1OC (centres undefined)	.	i	.	.	i
COc1cccc(NC(=S)N(CCN(C)C)C(C)c2ccco2)c1 (centres undefined)	0	i	-3%	.	?
COC(=O)c1ccccc1NC(=O)c1cccc(COc2ccccc2Cl)c1	-7	?	2.6µM*	?	?
CC1=CC(C)(C)N(S(=O)(=O)c2ccc(C)cc2)c2ccccc21	34	16µM*	0%	6%	?
CCCCN(CC)CCNC(=O)c1cc2c(=O)n(CC)c3ccccc3c2s1	?	i	5%	2%	i
Cc1cccc2cc(/C=N/NC(=O)c3ccccc3O)c(Cl)nc12	11	i	7.3µM*	.	?
